Where “and” joins values, the source holds several entries; their conditions need not be identical. Equal entries are not always repeated. Among all 5,500 compounds or so, about 2,000 (36%) were called active. Roughly 18% stayed inconclusive and do not appear here. No stated cut-off is given here; in the data, active means normalized growth mostly below about 0.91 (no sharp cut-off); inconclusive means no clear call, values can overlap the other calls; inactive means mostly above about 0.92. Some of the results follow.
Experiment: chemical genetic growth profiling, strain panel (AID 1159580);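 further: tested at 20 µM; growth read once vehicle control cultures reached saturation at 30 °C; 1 = growth at the plate median or of vehicle wells; lower values mean less growth of the strain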
Details: S. cerevisiae deletion strains, growth OD

Measured: normalized growth

NCC(O)CC(=O)O (centres undefined)
inactive: locus YAL021C, strain ccr4, active compounds read low 1.01 | locus YAL026C, strain drs2, active compounds read low 0.967 | locus YAL030W, strain snc1, active compounds read low 0.98 | locus YBL061C, strain skt5, active compounds read low 0.986 | locus YBR009C, strain hhf1, active compounds read low 0.962 | locus YBR021W, strain FUR4, active compounds read low 0.999 | locus YBR023C, strain chs3, active compounds read low 0.994 | locus YBR171W, strain sec66, active compounds read low 0.989 | locus YBR229C, strain ROT2, active compounds read low 1.01 | locus YBR231C, strain swc5, active compounds read low 0.995 | locus YBR279W, strain paf1, active compounds read low 0.991 | locus YCL011C, strain gbp2, active compounds read low 0.966 | locus YCL016C, strain dcc1, active compounds read low 0.994 | locus YCL029C, strain bik1, active compounds read low 0.992 | locus YCL061C, strain MRC1, active compounds read low 0.995 | locus YCL069W, strain vba3, active compounds read low 0.984 | locus YCR088W, strain abp1, active compounds read low 0.977 | locus YDL005C, strain med2, active compounds read low 0.969 | locus YDL035C, strain GPR1, active compounds read low 1.01 | locus YDL040C, strain nat1, active compounds read low 0.991 | locus YDL074C, strain BRE1, active compounds read low 1.01 | locus YDL101C, strain DUN1, active compounds read low 1.01 | locus YDL134C, strain PPH21, active compounds read low 1.01 | locus YDL185W, strain tfp1, active compounds read low 0.994 | locus YDL192W, strain arf1, active compounds read low 0.997 | locus YDR001C, strain nth1, active compounds read low 0.977 | locus YDR069C, strain doa4, active compounds read low 1.04 | locus YDR101C, strain arx1, active compounds read low 1.02 | locus YDR137W, strain rgp1, active compounds read low 0.988 | locus YDR159W, strain sac3, active compounds read low 0.968 | locus YDR162C, strain NBP2, active compounds read low 1.02 | locus YDR195W, strain ref2 0.951 | locus YDR297W, strain sur2, active compounds read low 0.986 | locus YDR318W, strain mcm21, active compounds read low 1.01 | locus YDR334W, strain swr1, active compounds read low 0.975 | locus YDR335W, strain msn5, active compounds read low 0.988 | locus YDR388W, active compounds read low 0.999 | locus YDR392W, strain spt3, active compounds read low 0.892 | locus YDR502C, strain sam2, active compounds read low 0.991 | locus YEL003W, strain gim4, active compounds read low 0.964 | locus YEL037C, strain rad23, active compounds read low 0.977 | locus YEL061C, strain CIN8 (second series), active compounds read low 0.966 | locus YEL061C, strain CIN8, active compounds read low 1.01 | locus YER015W, strain faa2, active compounds read low 0.986 | locus YER016W, strain bim1, active compounds read low 0.983 | locus YER110C, active compounds read low 1 | locus YER111C, strain swi4, active compounds read low 0.974 | locus YER155C, strain BEM2 (second series), active compounds read low 0.997 | locus YER155C, strain BEM2, active compounds read low 1.01 | locus YER167W, strain BCK2, active compounds read low 1.01 | locus YFR010W, strain ubp6, active compounds read low 0.973 | locus YGL078C, strain dbp3, active compounds read low 0.994 | locus YGL086W, strain mad1, active compounds read low 1 | locus YGL167C, strain pmr1, active compounds read low 0.957 | locus YGL173C, strain kem1, active compounds read low 0.984 | locus YGL227W, strain vid30, active compounds read low 0.955 | locus YGL240W, strain doc1, active compounds read low 0.989 | locus YGL248W, strain PDE1, active compounds read low 1.01 | locus YGL253W, strain hxk2, active compounds read low 0.989 | locus YGR078C, strain PAC10, active compounds read low 1.01 | locus YGR135W, strain pre9, active compounds read low 1 | locus YGR252W, strain gcn5, active compounds read low 0.982 | locus YHR013C, strain ard1, active compounds read low 0.964 | locus YHR027C, strain rpn1, active compounds read low 0.997 | locus YHR030C, strain SLT2, active compounds read low 1.01 | locus YHR079C, strain IRE1 (second series), active compounds read low 1 | locus YHR079C, strain IRE1, active compounds read low 1.03 | locus YHR094C, strain hxt1, active compounds read low 0.988 | locus YHR129C, strain ARP1, active compounds read low 1.01 | locus YHR142W, strain chs7, active compounds read low 1.02 | locus YHR200W, strain rpn10, active compounds read low 0.999 | locus YIL066C, strain RNR3, active compounds read low 1.02 | locus YIL073C, strain SPO22, active compounds read low 1.03 | locus YIL125W, strain kgd1, active compounds read low 1.01 | locus YIR030C, strain dcg1, active compounds read low 1 | locus YJL092W, strain hpr5, active compounds read low 0.99 | locus YJL095W, strain BCK1 (second series), active compounds read low 1.01 | locus YJL095W, strain BCK1, active compounds read low 1.01 and 1.02 | locus YJL115W, strain asf1, active compounds read low 0.981 | locus YJL129C, strain trk1, active compounds read low 0.991 | locus YJL134W, strain LCB3, active compounds read low 1.01 | locus YJL154C, strain vps35, active compounds read low 0.981 | locus YJL164C, strain tpk1, active compounds read low 1.06 | locus YJL166W, strain qcr8, active compounds read low 1.02 | locus YJL168C, strain set2, active compounds read low 0.997 | locus YJL187C, strain SWE1 (second series), active compounds read low 1.02 | locus YJL187C, strain SWE1, active compounds read low 0.994 | locus YJR043C, strain POL32, active compounds read low 1.02 | locus YJR066W, strain TOR1, active compounds read low 0.924
